Bioassay records deposited in PubChem by University of Kansas High Throughput Screening Laboratory.
Pf apPOL inh = Pf-apPOL inhibitors, biochemical, fluorescence; inhibition, % at 10 µM; 210,000 tested, 0.25% active; Recombinant Pf-apPOL, molecular beacon fluorescence, 1.5 h; Plasmodium falciparum apicoplast DNA polymerase (apPOL)
mHTT CaM bind = mutant huntingtin-calmodulin interaction inhibitors – biochemical, AlphaScreen, primary screen; P42858; AlphaScreen His-mHTT/GST-CaM binding, luminescence; inhibition, % at 15 µM; 190,000 tested, 3.6% active; AID 1671202, 2021;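 further: 0% = both proteins with DMSO and 100% = one protein alone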
Active calls of the source: *; . = not tested or not shown. Rows were chosen to be rich in hits. Some 3.6% of all compounds tested hit in one or more screens of this group. No stated cut-off is given here; in the data, active means inhibition above about 50%; inactive means the rest.

SMILES	Pf apPOL inh	mHTT CaM bind
O=C(Nc1nc(-c2ccccc2)cs1)c1ncn[nH]1	-1	24
Cn1c(CN2CCN(C(=O)c3ccc(Br)o3)CC2)nc2ccccc21	-4	-3
COc1ccc(CNc2ccc3c(c2)CCC3)cc1	4	68*
COc1cc(C2C(C#N)=C(N)Oc3n[nH]c(C)c32)cc(OC)c1OC (stereo not given)	-11	-5
CC(C)NC(=O)N1CCN(c2ccc(C(C)C)cc2)C(=O)C1C (stereo not given)	-3	1
Cn1nc(C(=O)NCc2ccc3c(c2)OCO3)c2c1CCN(C(=O)C1CCCCC1)C2	-12	72*
CC(C)CCNC(=O)C1(C)CCC(=O)N1CCc1ccc(Cl)cc1 (stereo not given)	-1	-10
CCn1nccc1C(=O)N1CCC2(CC1)Nc1cccnc1NC2=NCc1ccccc1	-3	3
Cc1cc(O)c2c(c1)OC(=Cc1cn(C)c3ccccc13)C2=O	-2	72*
O=C(Nc1ccccn1)c1c(O)c2cccc3c2n(c1=O)CCC3	0	8
Cc1cc(C)c(CNC(=O)c2ccc3c(c2)CC(=O)N3C)c(C)c1	1	13
CCCn1ncc(N2CCC(C(=O)N(C)C)CC2)cc1=O	0	-10
CCc1ccccc1NS(=O)(=O)c1ccc(OC)cc1	-3	-11
COc1ccc(C2=NN(CN3C(=O)C(=O)c4ccccc43)C(c3ccccc3Cl)C2)cc1 (stereo not given)	5	76*
Cn1ncc(N=Cc2cccc([N+](=O)[O-])c2)c1C(=O)N1CCOCC1	0	4
COc1ccc(C2CC(c3cccc(F)c3)=NN2C(=O)CN2CCC(C)CC2)cc1 (stereo not given)	-6	23
O=C1CC(C(=O)N2CCc3ccccc3C2)CN1CCc1c[nH]c2ccc(F)cc12 (stereo not given)	2	46
CCOc1ccccc1NC(=O)c1c(NCc2ccncc2)sc2c1CCCC2	-15	53*
COc1ccc(NC(=O)Cn2nc(C(F)(F)F)cc2C)c(OC)c1	3	5
N=C1S/C(=C\c2ccc(-c3ccc4c(c3)COC4=O)o2)C(=O)N1c1nccs1	-7	41
COc1cc(NC(=O)N2CCCC2c2cc(C(C)C)on2)cc(OC)c1OC (stereo not given)	-7	2
COc1ccc(S(=O)(=O)N2CCC(C(=O)Nc3ccc(Cl)cc3Cl)CC2)cc1OC	0	0
Cn1cc2c3c(cccc31)CN(C(=O)Cc1ccc(Cl)cc1)CC2	-1	27
N#Cc1c(SCC(=O)NC2CC2)sc2c(O)cc(=O)[nH]c12	.	-4
CC(C)(C)C(=O)Nc1ccc(N2CCN(C(=O)c3cccc(Cl)c3)CC2)nc1	-6	-2
SMILES	Pf apPOL inh	mHTT CaM bind
O=[N+]([O-])c1ccc(C2Nc3c(O)cc(Cl)c([N+](=O)[O-])c3C3C=CCC32)cc1 (stereo not given)	-5	92*
C=CCOc1ccc(C(C2=C(O)CC(C)(C)CC2=O)C2C(=O)CC(C)(C)CC2=O)cc1 (stereo not given)	-2	3
CCCN1C(=O)C2CCC(=O)N2c2ccc(C(=O)N3CCN(CC)CC3)cc21 (stereo not given)	-4	-3
CCN1c2cc(C)ccc2-n2cccc2C12CCN(C(=O)Nc1ccccc1OC)CC2	-1	66*
COc1ccccc1CNC(=O)C1c2ccccc2CC(=O)N1Cc1ccccc1 (stereo not given)	1	100*
Cc1ccc2ccc(C(Nc3ccccn3)c3ccc(N(C)C)cc3)c(O)c2n1 (stereo not given)	4	100*
COC(=O)c1ccc(NS(=O)(=O)c2ccc3[nH]c4c(c3c2)CCCC4)cc1	1	38
CCN1CCN(C(=O)c2cnc(-c3ccccc3)nc2N2CCSCC2)CC1	-12	27
CC1Cc2nc(SCC(=O)Nc3ccc(F)cc3)n(Cc3ccccc3)c(=O)c2S1 (stereo not given)	5	14
Cc1cc(S(=O)(=O)N2CCC3(C2)C(=O)Nc2ccccc23)ccc1F (stereo not given)	8	96*
Cc1ccc(C2=C/C(=C\c3ccccn3)C(=O)O2)cc1	-5	5
Cc1ccc(N2NC(=O)/C(=C\c3ccc(C)c([N+](=O)[O-])c3)C2=O)cc1Cl	-8	62*
CC(C)(C)C1=CC(=O)c2c(ccc(C(C)(C)C)c2O)C1=O	3	58*
Cc1ccccc1CSCc1ccc(C(=O)N2CCC(c3ccncc3)CC2)o1	-1	58*
CN(C)S(=O)(=O)c1ccc(C(=O)NC(C)(C)CO)o1	-3	100*
C[C@@]12CCC=C[C@H]1[C@H](c1ccc(F)c(Br)c1)N(Cc1ccccc1)C2=O	3	100*
Cc1cc(Nc2ccc(N(C)C)cc2)c2cc(Cl)ccc2n1	-6	73*
CC(C)CCNC(=O)CCC(=O)N1CCCn2nc(-c3cccn3C)cc21	-3	19
COc1ccc(NCc2ccccc2Br)cc1OC	6	73*
O=C(Nc1ccc(Oc2ccccc2)cc1)c1ccncc1	0	12
CCOc1cccc(=NCc2ccccc2)c2c(C)[nH]c(C)c12	0	76*
O=c1/c(=C/c2ccccc2O)sc2n1CN(c1ccc(F)cc1)CN=2	-1	36
COc1ccc(CNS(=O)(=O)c2ccc(F)c(C(=O)Nc3cc(OC)ccc3OC)c2)cc1	35	19
O=C1CN(C(=O)C2CC2)C(c2ccccc2)c2cc(Br)ccc2N1 (stereo not given)	-4	10
CC(C)c1ccc(C(=O)N2CCCC2COc2ccc(C(=O)N3CCOCC3)cc2)cc1 (stereo not given)	52*	10
SMILES	Pf apPOL inh	mHTT CaM bind
CCn1cnc2c1c(=O)n(CCC(C)C)c(=O)n2-c1ccc(C)cc1	-6	10
CN(C)c1ccc(C=Cc2ccc3ccccc3[n+]2C)cc1	2	.
COc1ccccc1C=C1Oc2c(ccc(O)c2CN2CCC(C)CC2)C1=O	-7	6
O=C1CCN(Cc2ccc(O)cc2)CCN1[C@H](CO)Cc1ccccc1	-1	-4
CCOc1ccc(C(=O)NCC2(O)CCCC2)cc1	-8	0
N#Cc1ccccc1Nc1sc(C(=O)c2ccccc2)c(N)c1C(N)=O	0	10
O=C(NCCN1CCN(c2ccccc2F)CC1)C1(n2cccc2)CCCCC1	-9	24
O=C(Cc1ccccc1)N1CCc2c(nc3cc(-c4ccccc4Cl)[nH]n3c2=O)C1	18	27
O=C(C1CCCCC1)N1CCN(c2nc(CN3CCCCCC3)cs2)CC1	34	96*
O=C(c1ccc([N+](=O)[O-])cc1)N1CCN(Cc2c[nH]c3ccccc23)CC1	-2	20
CCCC(=O)N1CCCC2(CC(c3ccc(Cl)cc3)=CO2)C1 (stereo not given)	-8	-3
CS(=O)(=O)N(Cc1ccccc1Cl)c1ccc(C(=O)NC2CCCCC2)cc1	2	-2
CC(C)(C)n1nc2c(c1NC(=O)/C=C/c1ccccc1)CSC2	3	98*
COc1cc2c(cc1OC)C(C(=O)Nc1cc(C)ccn1)C1c3ccccc3CCN1C2=O (stereo not given)	-1	69*
O=C1CC(c2ccccc2Cl)c2c(n[nH]c2-c2ccccc2)N1 (stereo not given)	2	69*
O=C(c1cccc(N2CCNC(c3ccccc3)C2)n1)N1CCN(c2ccccc2)CC1 (stereo not given)	8	27
